According to the supplement of paper PMC10849652:
Targets with a hit are over-represented here; the source holds about 7,900 in all. About 0.6% of all pairs of compound and target were hits.

molecular target: YIPF5 isoform 3 (UniProt Q969M3); assay: log2 fold change, soluble protein after heating vs DMSO (PISA); higher = thermal stabilisation; K562 cells, 10 uM, 30 min; active = over 0.2 and 3.5 SD of the protein, either way, in both replicates (recomputed)
How it was run: (§1)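 Quantification of soluble protein used TMTpro 16plex LC-MS/MS, with channel sums equalised. Samples were the supernatant after 21,000xg for 90 min of pooled aliquots from K562 cells (2×10^6 cells/mL) treated with 10 μM compound for 30 min, heated for 3 min over 48°C-58°C, and extracted in PBS with 0.5% NP-40 at 4°C. Values, from duplicates, describe thermal stability against control samples on a log2 fold-change scale.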

Sequence of YIPF5 isoform 3 (Q969M3 whole entry, looked up, canonical isoform): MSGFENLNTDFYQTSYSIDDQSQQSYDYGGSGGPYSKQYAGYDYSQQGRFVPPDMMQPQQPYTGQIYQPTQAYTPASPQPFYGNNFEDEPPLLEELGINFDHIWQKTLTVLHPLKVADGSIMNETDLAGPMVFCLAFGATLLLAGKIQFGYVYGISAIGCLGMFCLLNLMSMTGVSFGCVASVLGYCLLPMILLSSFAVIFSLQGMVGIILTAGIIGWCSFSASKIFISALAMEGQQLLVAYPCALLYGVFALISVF

log2 fold change, inactive:
CN1CCN(CCOc2cc(OC3CCOCC3)c3c(Nc4c(Cl)ccc5c4OCO5)ncnc3c2)CC1 [saracatinib] 0.007
C[C@@H](N)c1ccc(C(=O)Nc2ccnc3[nH]ccc23)cc1 -0.077
Fc1ccc(Cl)cc1-c1nc(Nc2ccncc2)c2nccnc2n1 0.024
Cc1cc(Nc2cc(N3CCN(C)CC3)nc(Sc3ccc(NC(=O)C4CC4)cc3)n2)n[nH]1 [tozasertib] -0.089
c1cc(OCCN2CCCCC2)cc(-c2n[nH]c3ccc(-c4nnc[nH]4)cc23)c1 -0.043
C/C(=N\NC(=O)c1cccc(S(=O)(=O)N2CCOCC2)c1)c1cc(Cl)ccc1O 0.016
O=C(Nc1cccc(Nc2ncc(Br)c(NCCc3cnc[nH]3)n2)c1)N1CCCC1 0.033
NC1(c2ccc(-c3nc4ccn5c(=O)[nH]nc5c4cc3-c3ccccc3)cc2)CCC1 0.017
Cc1cccc(-c2[nH]c(C(C)(C)C)nc2-c2ccc3nccnc3c2)n1 -0.073
CC(C)N(C[C@H]1O[C@@H](n2cnc3c(N)ncnc32)[C@H](O)[C@@H]1O)[C@H]1C[C@@H](CCc2nc3cc(C(C)(C)C)ccc3[nH]2)C1 [pinometostat] 0.016
COc1cc2nc(-c3cc(F)ccc3O)nc(N[C@@H]3CNC[C@H]3C(C)(C)O)c2cc1OC 0.13
CNC(=O)c1ccccc1Nc1nc(Nc2ccc(N3CCOCC3)cc2OC)ncc1Cl 0.088
O=C(Nc1nc2ccccc2n1CCN1CCOCC1)c1cccc([N+](=O)[O-])c1 [IRAK-1-4 Inhibitor I] -0.035
C[C@@H](Oc1cc(-c2cnn(C3CCNCC3)c2)cnc1N)c1c(Cl)ccc(F)c1Cl [crizotinib] 0.081
COc1cc(Nc2ncc3c(n2)-c2ccc(Cl)cc2C(c2c(F)cccc2OC)=NC3)ccc1C(=O)O [alisertib] -0.009
CN1CC[C@H](c2c(O)cc(O)c3c(=O)cc(-c4ccccc4Cl)oc23)[C@H](O)C1 [alvocidib] 0.003
CN1CCc2c(c3ccccc3n2Cc2ccc(C(=O)NO)cc2)C1 [Tubastatin A] -0.103
O=C1c2ccccc2-c2n[nH]c3cccc1c23 -0.153
CNCc1ccc(-c2[nH]c3cc(F)cc4c3c2CCNC4=O)cc1 [rucaparib] 0
COc1cccc2cc(-c3nc([C@H]4CC[C@H](C(=O)O)CC4)n4ncnc(N)c34)[nH]c12 0.017
Cc1ccc2c(=O)c3ccccc3n(CCCN)c2c1C -0.006
O=C1NC(=O)C(c2cnc3ccccn23)=C1c1cn2c3c(cc(F)cc13)CN(C(=O)N1CCCCC1)CC2 0.032
COc1ccc(Cn2ccc3ccc(C(=O)NO)cc32)cc1 -0.065
CN(C)CC(=O)Nc1ccc2[nH]c(=O)c3ccccc3c2c1 0.014
COc1cc(C(=O)O)ccc1NC(=O)[C@@H]1N[C@@H](CC(C)(C)C)[C@](C#N)(c2ccc(Cl)cc2F)[C@H]1c1cccc(Cl)c1F [idasanutlin] -0.051
O=C1NC(=NCc2cccs2)S/C1=C\c1ccc2ncccc2c1 -0.008
NC(=O)c1cnc(N[C@@H]2CCCC[C@@H]2N)nc1Nc1cccc(-n2nccn2)c1 -0.016
Cc1ccc(-n2nc(C(C)(C)C)cc2NC(=O)Nc2ccc(OCCN3CCOCC3)c3ccccc23)cc1 [doramapimod] 0.041
NC1(Cc2ccc(Cl)cc2)CCN(c2ncnc3[nH]ccc23)CC1 0.126
CC(=O)c1cnc2ccc(-c3cc(Cl)c(O)c(Cl)c3)nc2c1N[C@H]1CC[C@H](CN(C)C)CC1 0.023

molecular target: YIPF6 (UniProt Q96EC8); assay: as above
How it was run: as §1

Sequence of YIPF6 (Q96EC8 whole entry, looked up): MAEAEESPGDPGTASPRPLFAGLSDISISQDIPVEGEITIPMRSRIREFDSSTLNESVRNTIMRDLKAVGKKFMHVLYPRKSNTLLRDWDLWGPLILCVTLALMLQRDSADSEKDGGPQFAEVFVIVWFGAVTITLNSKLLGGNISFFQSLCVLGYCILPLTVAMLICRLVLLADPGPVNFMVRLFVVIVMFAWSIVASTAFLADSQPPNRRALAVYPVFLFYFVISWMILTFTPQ

log2 fold change, inactive:
CN1CCN(CCOc2cc(OC3CCOCC3)c3c(Nc4c(Cl)ccc5c4OCO5)ncnc3c2)CC1 [saracatinib] -0.023
C[C@@H](N)c1ccc(C(=O)Nc2ccnc3[nH]ccc23)cc1 -0.013
Fc1ccc(Cl)cc1-c1nc(Nc2ccncc2)c2nccnc2n1 0.138
Cc1cc(Nc2cc(N3CCN(C)CC3)nc(Sc3ccc(NC(=O)C4CC4)cc3)n2)n[nH]1 [tozasertib] -0.066
c1cc(OCCN2CCCCC2)cc(-c2n[nH]c3ccc(-c4nnc[nH]4)cc23)c1 0.036
C/C(=N\NC(=O)c1cccc(S(=O)(=O)N2CCOCC2)c1)c1cc(Cl)ccc1O -0.067
O=C(Nc1cccc(Nc2ncc(Br)c(NCCc3cnc[nH]3)n2)c1)N1CCCC1 -0.013
NC1(c2ccc(-c3nc4ccn5c(=O)[nH]nc5c4cc3-c3ccccc3)cc2)CCC1 -0.024
Cc1cccc(-c2[nH]c(C(C)(C)C)nc2-c2ccc3nccnc3c2)n1 0.047
CC(C)N(C[C@H]1O[C@@H](n2cnc3c(N)ncnc32)[C@H](O)[C@@H]1O)[C@H]1C[C@@H](CCc2nc3cc(C(C)(C)C)ccc3[nH]2)C1 [pinometostat] 0.023
COc1cc2nc(-c3cc(F)ccc3O)nc(N[C@@H]3CNC[C@H]3C(C)(C)O)c2cc1OC 0.043
CNC(=O)c1ccccc1Nc1nc(Nc2ccc(N3CCOCC3)cc2OC)ncc1Cl -0.006
O=C(Nc1nc2ccccc2n1CCN1CCOCC1)c1cccc([N+](=O)[O-])c1 [IRAK-1-4 Inhibitor I] 0.029
C[C@@H](Oc1cc(-c2cnn(C3CCNCC3)c2)cnc1N)c1c(Cl)ccc(F)c1Cl [crizotinib] -0.081
COc1cc(Nc2ncc3c(n2)-c2ccc(Cl)cc2C(c2c(F)cccc2OC)=NC3)ccc1C(=O)O [alisertib] 0.419
CN1CC[C@H](c2c(O)cc(O)c3c(=O)cc(-c4ccccc4Cl)oc23)[C@H](O)C1 [alvocidib] 0.022
CN1CCc2c(c3ccccc3n2Cc2ccc(C(=O)NO)cc2)C1 [Tubastatin A] -0.01
O=C1c2ccccc2-c2n[nH]c3cccc1c23 -0.018
CNCc1ccc(-c2[nH]c3cc(F)cc4c3c2CCNC4=O)cc1 [rucaparib] 0.055
COc1cccc2cc(-c3nc([C@H]4CC[C@H](C(=O)O)CC4)n4ncnc(N)c34)[nH]c12 0.02
Cc1ccc2c(=O)c3ccccc3n(CCCN)c2c1C 0.145
O=C1NC(=O)C(c2cnc3ccccn23)=C1c1cn2c3c(cc(F)cc13)CN(C(=O)N1CCCCC1)CC2 0.01
COc1ccc(Cn2ccc3ccc(C(=O)NO)cc32)cc1 -0.019
CN(C)CC(=O)Nc1ccc2[nH]c(=O)c3ccccc3c2c1 -0.012
COc1cc(C(=O)O)ccc1NC(=O)[C@@H]1N[C@@H](CC(C)(C)C)[C@](C#N)(c2ccc(Cl)cc2F)[C@H]1c1cccc(Cl)c1F [idasanutlin] -0.008
O=C1NC(=NCc2cccs2)S/C1=C\c1ccc2ncccc2c1 0.042
NC(=O)c1cnc(N[C@@H]2CCCC[C@@H]2N)nc1Nc1cccc(-n2nccn2)c1 -0.088
Cc1ccc(-n2nc(C(C)(C)C)cc2NC(=O)Nc2ccc(OCCN3CCOCC3)c3ccccc23)cc1 [doramapimod] -0.036
NC1(Cc2ccc(Cl)cc2)CCN(c2ncnc3[nH]ccc23)CC1 -0.015
CC(=O)c1cnc2ccc(-c3cc(Cl)c(O)c(Cl)c3)nc2c1N[C@H]1CC[C@H](CN(C)C)CC1 0.008
